Bioassay records as filed in PubChem.
D1 antag – Antagonist of Human D 1 Dopamine Receptor: qHTS; HEK293 TREx D1 cells, calcium flux, dopamine EC80; stronger effect = lower value; activity change, negative = inhibition, % at 10 µM; 360,000 compounds, 3.2% hits; AID 504652, 2011; in the data active = activity change below about -30%
Target sequence (P21728 whole entry, looked up): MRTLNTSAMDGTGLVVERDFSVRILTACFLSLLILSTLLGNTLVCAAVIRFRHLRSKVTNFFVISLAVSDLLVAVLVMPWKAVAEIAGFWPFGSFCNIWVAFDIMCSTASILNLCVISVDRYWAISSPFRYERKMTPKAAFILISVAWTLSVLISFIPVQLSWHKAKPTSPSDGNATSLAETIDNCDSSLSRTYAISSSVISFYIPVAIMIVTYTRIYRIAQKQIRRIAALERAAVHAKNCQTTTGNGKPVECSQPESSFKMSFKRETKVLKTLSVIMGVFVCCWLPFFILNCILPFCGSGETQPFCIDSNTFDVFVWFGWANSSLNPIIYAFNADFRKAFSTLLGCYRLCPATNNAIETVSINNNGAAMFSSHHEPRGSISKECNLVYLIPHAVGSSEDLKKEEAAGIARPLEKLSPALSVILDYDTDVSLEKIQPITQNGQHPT
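Tetracycline-induced HEK293 Trex D1 cells, force-coupled to calcium, dye-loaded; compounds added and read 180 s, then EC80 dopamine added and calcium flux tracked kinetically another 180 s.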
D1 PAM – Potentiators of Human D1 Dopamine Receptor: qHTS; D(1A) dopamine receptor (Homo sapiens), P21728; HEK293 TREx D1 cells, calcium flux, dopamine EC20 potentiation; potentiation, % at 10 µM; 360,000 compounds, 0.036% hits; AID 504651, 2011; in the data active = potentiation above about 30%
DRD3 agonist – qHTS of D3 Dopamine Receptor Agonist: qHTS | AID 652048, 2013 | max activation, % | D3R DiscoveRx beta-arrestin cells, luminescence, 90 min | 410,000 compounds, 0.58% hits | D(3) dopamine receptor (Homo sapiens), P35462; in the data active = max activation above about 30%
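Agonist-mode cell screen: cells plated at 1500/well and incubated overnight at 37 °C, then exposed to library compounds for 90 min at 37 °C. Detection reagent was added for 30–60 min at room temperature, and luminescence was read.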
D1 agonist – Allosteric Agonists of the Human D1 Dopamine Receptor: qHTS. activation, % at 2 µM. D(1A) dopamine receptor (Homo sapiens), P21728. 360,000 compounds, 1% hits. AID 504660, 2011. HEK293 T-REx D1 cells, calcium flux, agonist mode; in the data active = activation above about 30%
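Agonism was scored from calcium flux recorded over 180 s (1 read/s) after pintool compound addition, following a 10-cycle baseline. Cells were inducible force-coupled HEK293 TREx D1, plated overnight at 30 C and loaded with no-wash calcium dye.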
DRD3 antagonist – qHTS of D3 Dopamine Receptor Antagonist: qHTS | D3R cells, DiscoveRx beta-arrestin luminescence, antagonist mode; stronger effect = lower value | max response, negative = inhibition, % | 360,000 compounds, 2.5% hits | AID 652054, 2013; in the data active = max response below about -50%; inconclusive = no clear call, values can overlap the other calls
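Cells expressing the human receptor were seeded at 1500 cells/well, incubated overnight at 37 degrees C in 5% CO2, then exposed to library compounds with dopamine controls for 90 minutes at 37 degrees C before luminescent detection.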
Large screens that a line does not name were inactive; ! = not confirmed by another sample. Most compounds without a hit are left out; they make up all but 6% or so of the library.

OCC1CCCN(C2CCN(Cc3nc(Cc4cccc(C(F)(F)F)c4)no3)CC2)C1 (stereo not drawn)	DRD3 agonist 30.1
COc1ccc(-c2noc(CSc3nnc(C)n3-c3cccc(C)c3)n2)cc1	D1 antag -34 (no result: DRD3 antagonist)
CCOC(=O)c1cnc2ccc(Cl)cc2c1Nc1ccc(OCC)cc1	D1 antag -58 (no result: DRD3 antagonist)
O=C(CSc1ccccc1)N1CCN(c2ccccc2)CC1	D1 antag -34
CCOC(=O)c1c(S(=O)(=O)NCC(=O)N2CCN(c3cccc(Cl)c3)CC2)c(C)n(C)c1C	none (no result: DRD3 antagonist)
Nc1ccc2c(c1)-c1ccc(F)cc1C2=O	none (no result: D1 antag, D1 PAM, D1 agonist)
CCc1ccc2c(c1)c(=O)c(C(=O)c1ccc(C)cc1)cn2CC(=O)Nc1ccc2c(c1)OCCO2	none (no result: DRD3 antagonist)
CC(C)C[C@H]1CNC(=S)N1CC1CCCN1C[C@H](Cc1ccc(O)cc1)N1C[C@H](Cc2ccccc2)N(CC2CCCCC2)C1=S (stereo partly drawn)	DRD3 antagonist -81.2 (no result: D1 antag, D1 PAM, D1 agonist)
CCc1ccc2oc(C(=O)N(Cc3ccc(N(C)C)cc3)Cc3ccco3)c(C)c2c1	none (no result: DRD3 antagonist)
CCOc1ccc(NC(=O)CNC(=O)c2ccc(OC)cc2)cc1	none
O=C(Nc1ccc2c(c1)CCCN2C(=O)c1cccs1)c1cccc(F)c1	D1 antag -36
C[C@H]1CN([C@@H](C)CO)S(=O)(=O)c2ccc(Br)cc2O[C@@H]1CN(C)S(=O)(=O)c1ccccc1F	none (no result: D1 antag, D1 PAM, D1 agonist)
CC1(C)CC(=O)C2=C(C1)OC(/N=C/N1CCCC1)=C(C#N)C2c1ccccc1 (stereo not drawn)	D1 antag -95
CCOc1ccc(S(=O)(=O)NCc2cccs2)cc1	none
CCCN(Cc1nnc(-c2ccccc2Cl)o1)C(=O)c1cc2ccccc2o1	D1 antag -31
C#CCOc1ccc(C2C(C(=O)OC)=C(C)NC3=C2C(=O)c2ccccc23)cc1OCC (stereo not drawn)	none (no result: DRD3 antagonist)
CCOc1ccc(NC(=O)c2ccc(F)cc2F)cc1	DRD3 antagonist -65 (no result: D1 antag, D1 PAM, D1 agonist)
CCCC(=O)Nc1nnc(SCC(=O)Nc2ccc(OCC)cc2)s1	none (no result: D1 antag, D1 PAM, D1 agonist)
O=C(CCN1CCN(c2ccccc2)CC1)Nc1ccc(Cl)cc1	DRD3 antagonist -62
CCOC(=O)C1(CCOC)CCN(Cc2nc(-c3cccs3)oc2C)CC1	DRD3 antagonist inconclusive
CCN(c1ccccc1)S(=O)(=O)c1nnc(NC(=O)CC(C)C)s1	DRD3 antagonist -66
O=C(CN1CCCCC1)Nc1cccc(Br)c1	DRD3 antagonist -63
COCCNC(=O)c1c(N)n(CCCn2ccnc2)c2nc3ccccc3nc12	D1 antag -47
COc1ccc(C(=O)NNC(=O)CCc2ccccc2OC)cc1	none
Cc1ccc(OCCCC(=O)Nc2ccc3c(c2)OCO3)cc1	DRD3 antagonist -52
COc1ccc(C(=O)/C(C#N)=N/Nc2cccc([N+](=O)[O-])c2)cc1	D1 antag -32
Cc1cc(C)c2c(-n3cccc3)c(C(=O)NNS(=O)(=O)c3ccc(Cl)cc3)sc2n1	DRD3 antagonist -56 (no result: D1 antag, D1 PAM, D1 agonist)
COc1ccc(CN(C(=O)c2cc(=O)c3ccccc3o2)C2CCS(=O)(=O)C2)cc1OC (stereo not drawn)	D1 antag -37!
CCOC(=O)c1ccc(N=c2sc(C(=O)OC)cc(=O)n2CCCN2CCOCC2)cc1	D1 antag -40!
Cc1cc(C)nc(Nc2n[nH]c(C)n2)n1	none
CC(NS(=O)(=O)c1cc2c3c(c1)CCN3C(=O)CC2)c1ccccc1 (stereo not drawn)	none (no result: D1 antag, D1 PAM, D1 agonist)
COC(=O)CC(NS(=O)(=O)c1cccs1)c1ccccc1Cl (stereo not drawn)	none
CC(C)Oc1cccc(C(=O)Nc2ccc3oc(-c4ccccc4)nc3c2)c1	none (no result: DRD3 antagonist)
CC(=O)Oc1c(C)cc(OCC(O)CNC(C)C)c(C)c1C (stereo not drawn)	none (no result: D1 antag, D1 PAM, D1 agonist, DRD3 antagonist)
CC1CC(C)(C)NC(=S)N1CCCC(=O)Nc1ccc(Cl)cc1 (stereo not drawn)	none
O=C(Cn1c(=O)c2cccn2c2ccc(F)cc21)NCCCN1CCN(c2ccccc2F)CC1	DRD3 antagonist -92
CCOc1ccc(/C(O)=C2\C(=O)C(=O)N(CCN(C)C)C2c2cccc(OC)c2OC)cc1Cl (stereo not drawn)	DRD3 antagonist -56
Oc1ccc(Cl)cc1/C=C/c1ccc2cccc(O)c2n1	DRD3 antagonist inconclusive
COc1ccc(N2CCN(C(=O)C3CCCN(S(=O)(=O)c4ccc5c(c4)CCCN5C(C)=O)C3)CC2)cc1 (stereo not drawn)	none (no result: DRD3 antagonist)
c1ccc(Nc2nc(N3CCNCC3)nc(N3CCOCC3)n2)cc1	DRD3 antagonist -79.3
CC(=O)c1ccc(OCCCC(=O)NC2CCCc3ccccc32)cc1 (stereo not drawn)	D1 antag -32
CCc1cccc(NC(=O)Cn2cc(C=O)c3ccccc32)c1	D1 antag -30
Cc1cccc(C(C)C)c1NC(=O)COC(=O)CCN1C(=O)C2CC=CCC2C1=O (stereo not drawn)	none
O=C(NCCCCNC(=O)c1cccs1)c1cccs1	none
COc1ccc(NC(=O)c2ccc(-c3ccccc3)cc2)cc1S(=O)(=O)N1CCOCC1	D1 antag -30
Cc1ccc2oc(=O)c3cnn(CC(=O)Nc4ccc(Br)cc4C)c3c2c1	none (no result: DRD3 antagonist)
COc1c(C=O)cc2c3c1CCCN3CCC2	none
CCCSc1nc2sc3c(c2c(=O)n1-c1ccc(C)cc1)CCCC3	none (no result: DRD3 antagonist)
O=C(NCc1ccccc1)/C(=C\c1ccc([N+](=O)[O-])cc1)NC(=O)c1ccco1	none
CC(C)c1ccc(NC(=O)C2(C)Cc3c(-c4ccccc4)ccnc3O2)cc1 (stereo not drawn)	DRD3 antagonist inconclusive (no result: D1 antag, D1 PAM, D1 agonist)
COc1ccc(C(=O)NCc2ccccc2CN2CCCC2)cc1S(=O)(=O)N1CCOCC1	D1 antag -57
CN(C)c1ccc(CNC(=O)c2ccc(Cn3c(=O)c4cccn4c4cccnc43)cc2)cc1	none (no result: DRD3 antagonist)
NS(=O)(=O)c1ccc(CCNC(=O)c2ccc3ccccc3n2)cc1	D1 antag -31
Cc1ccc(S(=O)(=O)c2nnn3c2nc(NC(C)c2ccccc2)c2sccc23)cc1 (stereo not drawn)	none (no result: DRD3 antagonist)
O=[N+]([O-])c1ccc(N2CCN(c3ccc(F)cc3)CC2)cc1	none
O=C(C1=C[C@@H](c2coc3ccccc3c2=O)C[C@@H](OCc2ccc(CO)cc2)O1)N1CCN(Cc2ccc3c(c2)OCO3)CC1	none
Cc1ccc(Sc2ncccc2[N+](=O)[O-])cc1	none
Clc1cccc(/C=N/Nc2nc(Cl)nc3ccccc23)c1	DRD3 antagonist -60.3
